# Screening data (PubChem)
# A selection: hits, their analogues and other compounds. The true share with any hit is near 1.5%.
# RAD52 anneal inh: RAD52 DNA annealing inhibitors, primary screen, biochemical, FRET, single point, set 2. AID 651710, 2012. inhibition, % at 18.7 µM. DNA repair protein RAD52 homolog (Homo sapiens), P43351. recombinant RAD52 DNA annealing, FRET fluorescence. 0.46% of 360,000 active;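 active = every replicate showing at least 50% inhibition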
# miR122 inh: miR-122 Renilla sensor signal increase in Huh7, primary screen, miR-122 inhibitor project, cell-based, single point, plate reader; Huh7 miR-122 Renilla luciferase sensor, 48 h; neutral wells = 0, positive control = 100; activation (reporter increase), % at 12.5 µM; 0.3% of 340,000 active; AID 602342, 2012;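 active = mean replicate activation score at least 90 and every replicate individually at or above 90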;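 also: higher luciferase means less miR-122 activity so hits act as miR-122 inhibitors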
# MLL AF4-AF9 inh: inhibitors of AF4 peptide binding to AF9, primary screen, biochemical, AlphaScreen, biotin-AF4 peptide, FLAG-AF9, single point | inhibition, % at 10 µM | Protein AF-9 (Homo sapiens), P42568 | AID 651704, 2012 | 0.47% of 350,000 active;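 active = every replicate reaching a set inhibition limit, whatever the replicate mean, cut at about 25% in these data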;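 also: 0% = plate neutral control median and 100% = total signal loss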
# Target sequence (P42568 whole entry, looked up): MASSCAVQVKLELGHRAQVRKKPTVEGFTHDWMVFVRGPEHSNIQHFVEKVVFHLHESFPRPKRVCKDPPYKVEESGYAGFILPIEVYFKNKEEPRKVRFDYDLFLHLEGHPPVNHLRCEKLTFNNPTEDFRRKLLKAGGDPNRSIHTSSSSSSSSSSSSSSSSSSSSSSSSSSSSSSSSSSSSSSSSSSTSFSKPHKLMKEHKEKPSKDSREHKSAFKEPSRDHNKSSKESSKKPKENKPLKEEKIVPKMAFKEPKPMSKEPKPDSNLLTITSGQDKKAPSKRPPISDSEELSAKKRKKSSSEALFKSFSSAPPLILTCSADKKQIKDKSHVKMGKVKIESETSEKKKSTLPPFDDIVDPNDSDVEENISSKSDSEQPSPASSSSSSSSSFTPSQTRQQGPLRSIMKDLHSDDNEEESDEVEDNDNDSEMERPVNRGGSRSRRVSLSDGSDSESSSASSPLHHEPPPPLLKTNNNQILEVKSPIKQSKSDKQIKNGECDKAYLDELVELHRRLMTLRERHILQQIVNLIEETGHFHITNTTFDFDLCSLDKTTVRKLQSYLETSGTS
# NSD2 inh: NSD2 histone methyltransferase inhibitors, primary screen, biochemical, AlphaScreen, single concentration, set 2; inhibition, % at 12.5 µM; 0.54% of 310,000 active; NSD2 peptide methylation, 120 min; in the data active = inhibition above about 50%
# CASP6 VEID inh: human caspase-6 inhibitors, primary screen, biochemical, VEID-R110 fluorescence, single point, set 2. P55212. purified caspase-6, Z-VEID-R110 cleavage fluorescence. inhibition, % at 12.5 µM. 0.53% of 350,000 active. AID 686996, 2013;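 active = mean inhibition across replicates at least about 35%, with every replicate also reaching that limit, limit read from the data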;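 also: 0% = median of neutral control wells and 100% = no fluorescence left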
# Starred values were filed as active, the others as inactive; / = no result shown; ! = not confirmed by another sample; [ ] = another dose, or the depositor's remark.
SMILES,RAD52 anneal inh,miR122 inh,MLL AF4-AF9 inh,NSD2 inh,CASP6 VEID inh
C[C@H]1CN([C@@H](C)CO)C(=O)c2cc(NC(=O)Cc3ccccc3)ccc2O[C@@H]1CN(C)Cc1ccc(Oc2ccccc2)cc1,27,-2[16.7 µM],6,/,0
O=C(c1cccnc1)N1CC(=O)N2[C@H](CO)[C@H](c3ccc(/C=C/c4ccccc4)cc3)[C@@H]2C1,3,/,2,/,-1
O=C(CN1CCOCC1)NCC[C@@H]1CC[C@@H](NC(=O)c2ccccc2F)[C@@H](CO)O1,-16,/,-1,/,-2
C[C@H]1CN([C@@H](C)CO)C(=O)Cc2cc(NC(=O)CCCN(C)C)ccc2O[C@H]1CN(C)Cc1ccc(-c2ccccc2)cc1,49,/,5,/,/
CC(C)(C)C(=O)[C@@H]1[C@@H]2C(=O)N(C3CCCCC3)C(=O)[C@@H]2[C@H]2c3ccccc3C=CN12,/,43,/,125*,/
O=C(/C=C/c1ccco1)NC(=S)Nc1cccc(-c2nc3ccccc3o2)c1,/,130*,/,2,/
COc1ccc2c3c(n(C)c2c1)[C@H](CO)N(C(=O)C1CC1)CC31CN(Cc2ccccc2OC)C1,17,/,29*,/,-1
Cc1ccc(S(=O)(=O)C2(C(=O)N3CCN(c4cc(C)ccc4C)CC3)CC2)cc1,-17,-5,38*,-1,2
Cc1ccc(S(=O)(=O)N(C)C[C@H]2OCCCC[C@@H](C)Oc3ccc(NC(=O)CCCN(C)C)cc3C(=O)N([C@@H](C)CO)C[C@@H]2C)cc1,50*,-3[16.7 µM],7,/,-1
CC(Oc1ccccc1)C(=O)N=Nc1c(O)[nH]c2ccc([N+](=O)[O-])cc12 (configuration not stated),-15,232*,8,44,6
COc1ccc(-c2csc(=Nc3ccccc3)n2CC(O)c2ccc([N+](=O)[O-])cc2)cc1 (configuration not stated),/,/,/,2,/
Cc1ccc(C)c(NC(=O)CN(C)C(=O)c2ccccc2OCc2c(C)noc2C)c1,-17,-5,0,-2,0
NCCCC[C@H]1CNC(=O)C(=O)N1CCc1cc(C(F)(F)F)cc(C(F)(F)F)c1,-7,-9,0,/,-1
CN1C(=O)C(N=Nc2ccc([N+](=O)[O-])cc2)SC1=S (configuration not stated),-24,-2,44*,19,0
COc1ccc(Cl)cc1NC(=O)CSc1sc2c(O)cc(=O)[nH]c2c1C#N,-46,/,0,/,28
CCC(C)(C)c1ccc(OCCCC[n+]2ccccc2)c(C(C)(C)CC)c1,39,/,30*,3,-141
C=C(C)COc1ccc(-c2nc(N)ncc2-c2ccc(OC)cc2)c(O)c1,/,/,28*,4,/
O=S(=O)(CCN1C=CC(C(F)(F)F)=NCC1)c1ccc(Cl)cc1Cl,-43,0,44*,3,-8
O=C(Nc1cccc(F)c1)N1[C@@H]2CNC[C@H]1C2c1ccc(-c2cccc(F)c2)cc1 (some centres not stated),54*!,/,-3,/,5
O=C(c1ccncc1)N1CC(=O)N2[C@@H](CO)[C@H](c3ccc(-c4cccnc4)cc3)[C@@H]2C1,-17,/,-5,/,2
O=C(Nc1ccccc1)c1cc([N+](=O)[O-])ccc1NC1CCCCC1,-6,123*,10,-1,5
CC(=O)N1c2ccc(S(=O)(=O)N(C)CC(=O)NCc3ccc(C)cc3)cc2CC1C (configuration not stated),-15,10,2,-9,72*
COc1ccc(C(=O)OCC(=O)c2ccc[nH]2)c(OC)c1,-15,-2,-3,-1,43*
COc1ccc(NC(=O)Nc2ccc3c(c2)C(=O)N([C@@H](C)CO)C[C@@H](C)[C@@H](CN(C)C(=O)CCC(F)(F)F)OCCCC[C@H](C)O3)cc1,/,5[16.7 µM],/,/,/
COc1ccc(S(=O)(=O)N(C)C[C@@H]2OCCCC[C@@H](C)Oc3ccc(NC(=O)NC4CCCCC4)cc3C(=O)N([C@H](C)CO)C[C@@H]2C)cc1,-27,-1[16.7 µM],-3,/,0
SMILES,RAD52 anneal inh,miR122 inh,MLL AF4-AF9 inh,NSD2 inh,CASP6 VEID inh
C[C@H](CO)N1C[C@H](C)[C@H](CN(C)Cc2cncnc2)Oc2ncc(-c3ccc(C#N)cc3)cc2C1=O,-7,/,-4,/,-1
COc1cccc(CN2CC3(C2)CN(C(=O)C2CC2)[C@@H](CO)c2c3c3ccc(OC)cc3n2C)c1,/,/,26*,/,/
Cc1cc([N+](=O)[O-])nn1CCCC(=O)Nc1sc2c(c1C(N)=O)CCC(C)C2 (configuration not stated),-17,/,28*,-2,3
O=S(=O)(c1ccccc1)N1C[C@@H]2N[C@H](C1)C2c1ccc(-c2ccccc2)cc1 (some centres not stated),73*!,/,-2,/,-2
CC(=O)c1c(C)[nH]c(C(=O)Nc2ccc(C)c(S(=O)(=O)Nc3ccc(C)cc3C)c2)c1C,-23,166*,/,/,-1
CC(C)CNC(C(=O)Nc1ccc([N+](=O)[O-])cc1Br)c1ccccc1 (configuration not stated),/,/,/,9,/
CCC(=O)Nc1ccc2c(c1)C(=O)N(C)C[C@H](OC)[C@@H](C)CN(C(=O)c1ccccn1)[C@@H](C)CO2,-19,/,26*,/,2
CN1c2ccccc2Sc2cc(N)ccc21,-16,5,12,6,54*
O=C(NCc1ccccc1)C(c1ccco1)N(C(=O)c1csnn1)C1CC1 (configuration not stated),-3,-1,41*,43,-1
C[C@@H]1CN([C@H](C)CO)C(=O)c2cc(C#CC3CCCCC3)cnc2O[C@@H]1CN(C)S(=O)(=O)c1cccc(F)c1,13,-27[16.7 µM],-7,/,5
C[C@H](CO)N1C[C@H](C)[C@H](CN(C)Cc2ccccc2)OCCCC[C@H](C)Oc2ccc(NS(=O)(=O)c3ccc(F)cc3)cc2C1=O,77*,-2[16.7 µM],37*,/,1
COc1ccccc1-c1cnc2c(c1)C(=O)N([C@H](C)CO)C[C@H](C)[C@H](CN(C)C(=O)c1ccncc1)O2,-5,-3[16.7 µM],/,/,/
COCC(=O)N(C)C[C@@H]1Oc2ncc(C#CC3(O)CCCC3)cc2C(=O)N([C@@H](C)CO)C[C@H]1C,6,14[16.7 µM],-1,/,7
CC(C)NC(=O)Nc1ccc2c(c1)C(=O)N([C@H](C)CO)C[C@H](C)[C@H](CN(C)Cc1ccc3c(c1)OCO3)OCCCC[C@@H](C)O2,/,-1[16.7 µM],/,/,/
CCN(CC)c1ccc(NC(=S)NC(=O)C2CCC2)cc1,-42,-2,26*,17,3
Cc1ccc2c(c1)N(CCCC(=O)NCCCN1CCCC1=O)C(=O)CO2,3,1,49*,/,-1
COCCCN1CC(=O)N2C(c3cccc(C)c3)c3[nH]c4ccccc4c3C[C@H]2C1=O (some centres not stated),-23,1,4,0,2
O=C(C[C@H]1C[C@@H]2c3cc(NC(=O)C4CCOCC4)ccc3O[C@@H]2[C@@H](CO)O1)NCC1CC1,-4,8[16.7 µM],-1,/,3
